Screening results deposited in PubChem by National Center for Advancing Translational Sciences (NCATS).
Shown are actives, neighbours in structure and some others; about 17% of the full set was active somewhere.
HepG2 tox = counter-screen for TGF-b inhibitors: cytotoxicity in HepG2 cells | HepG2 CAGA-GFP viability, ATP luminescence, 18 h | Potency, µM (titrated, usually from 46.1 µM), hits mostly cytotoxic | hit rate 0.76% among 410,000 | AID 588856
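CellTiter-Glo luminescence gave cytotoxicity after 18 hours at 37 degrees C. The cells were HepG2 CAGA-GFP in 1% FBS DMEM, stimulated with 500 pg/mL TGF-beta after compound addition. %Activity was normalised to no-cell wells (complete cell-killing) and DMSO (no toxicity), and curves were fitted and classified.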
HT1080NT lethal = kills 2HG-producing HT-1080-NT fibrosarcoma cells. HT-1080-NT fibrosarcoma viability, CellTiter-Glo ATP luminescence, 48 h. Potency, µM (highest dose often 46.1 µM), hits mostly cytotoxic. hit rate 1.6% among 360,000. AID 686970;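 note: NT is the 2HG producing partner of a matched IDH1 knockdown line; nearly all actives have a fitted effect of over 55% in size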
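A 48-hour cytotoxicity screen used HT-1080-NT cells plated 2 hours before compound delivery. ATP-based CellTiter-Glo luminescence measured viability, normalized to DMSO and no-cell controls.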
TDP1 cell CPT = growth inhibition of DT40 Tdp1-/-;hTDP1 cells with camptothecin (screen for TDP1 inhibitors); chicken DT40 Tdp1-/-;hTDP1 cells + 20 nM CPT, ATP luminescence, 48 h; Potency, µM (titrated, usually from 46.2 µM), hits mostly inhibitors; hit rate 12% among 420,000; AID 686979; note: nearly all actives have a fitted effect of over 55% in size
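Chicken DT40 Tdp1-/- cells complemented with human TDP1, 400 cells/well, exposed to compounds plus 20 nM camptothecin for at least 48 h at 37 C; viability read as ATP content by CellTiter-Glo luminescence.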
TGFb SMAD3 inh = blocks TGF-b signaling. Potency, µM (highest dose often 46.1 µM), actives largely listed as inhibitors. AID 588855. HepG2 CAGA-GFP TGF-b/SMAD3 reporter, GFP fluorescence, 18 h; TGF-beta stimulated, 500 pg/mL final. hit rate 1.2% among 410,000; note: nearly all actives have a fitted effect of over 65% in size
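First, reporter cells (HEPG2 CAGA-GFP) rested 2 h at 37 degrees C. Next, compounds were pinned in and TGF-beta added to 500 pg/mL final. After 18 h, GFP was imaged per cell and summed per well.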
DT40 TDP1 no CPT = qHTS for Inhibitors of human tyrosyl-DNA phosphodiesterase 1 (TDP1): qHTS in cells in absence of CPT. AID 686978, 2013. DT40 Tdp1-/- hTDP1 cells, no CPT, ATP luminescence, 48 h. hit rate 15% among 420,000. Potency, µM (highest dose often 46.2 µM), hits mostly inhibitors; note: nearly all actives have a fitted effect of over 55% in size
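Seeded 400 DT40-hTDP1 cells/well (vehicle DMSO, no 20 nM CPT); pinned compounds; ≥48 hr at 37 °C; CellTiter-Glo luminescence as viability measure.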
HT1080 IDH1KD tx = toxicity to HT-1080 IDH1 knockdown cells (counter line). hit rate 2% among 360,000. AID 686971. HT-1080 IDH1 knockdown viability, ATP luminescence, 48 h. Potency, µM (doses to about 46.1 µM), hits mostly cytotoxic
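IDH1KD HT-1080 cells, 750/well, RPMI + 5% FBS; compound pinned after 2 h settling; 48 h, 37 °C; CellTiter-Glo luminescence; % activity normalised to DMSO and no-cell wells; curves fitted, classed by r2 and efficacy.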
Numbers stand for hits; . = inactive; ? = inconclusive; / = not tested or not shown. Calls come from the whole dose curve; as a rule, active = well fitted curve in the direction sought with a large enough effect; inconclusive = small, poorly fitted or top-dose-only effect, or another doubt; inactive = no such curve, though single readings can be large; an effect the other way counts as inactive or inconclusive.

SMILES | HepG2 tox | HT1080NT lethal | TDP1 cell CPT | TGFb SMAD3 inh | DT40 TDP1 no CPT | HT1080 IDH1KD tx
CN(C)c1ccc(/C=C/[N+](=O)[O-])cc1 | . | ? | ? | . | 16.4µM | 23.1µM
CNC1C2CN3CCC(O2)C13 (configuration not stated) | / | / | . | / | . | /
CC(C)NCC(O)c1ccc(C2CCCC2)cc1 (configuration not stated) | . | ? | 16µM | . | 16µM | .
CCOC(=O)c1c(NS(=O)(=O)c2ccccc2)n(CCCOC)c2nc3ccccc3nc12 | . | ? | ? | ? | ? | ?
COc1cc(O)c(C(=O)O)c(-c2cc(O)c(O)cc2C)c1 | . | . | 4.6µM | . | 16µM | .
CCCNC(=O)N1[C@H]2CC[C@@H]1C(C(=O)OC)=C(c1cc3ccccc3s1)C2 | . | . | 12µM | . | / | .
COc1ccc(-n2ncc(C(=O)N3CCN(c4cc(C)ccc4C)CC3)c2C2CCN(C(=O)OC(C)(C)C)CC2)cc1 | . | / | 20.6µM | . | 14.6µM | /
CCN(CC)C(=O)N[C@H]1C[C@@H]2c3cccc4[nH]cc(c34)C[C@H]2N(C)C1 | . | . | ? | . | . | .
Cc1cc(OCC(=O)N2CCC(C(N)=O)CC2)c2c3c(c(=O)oc2c1)CCCC3 | . | . | 23.1µM | . | . | .
Cn1nc(C(F)(F)F)c(-c2ccccc2)c1N | . | . | . | . | . | .
C[C@H](N)Cc1c[nH]c2ccc(O)cc12 | / | / | . | / | . | /
Cc1ccc(-[n+]2c(Cc3nn(-c4ccccc4)c(C)[n+]3-c3ccc(C)cc3)nn(-c3ccccc3)c2C)cc1 | . | . | . | . | . | .
Cc1[nH]ccc2c1[nH]c1cc(=O)ccc12 | . | ? | 8.2µM | . | 13µM | ?
BrCC(Br)(Br)Br | . | . | 9.2µM | . | ? | .
CSc1ccc(CN2CCN(C(=O)Cc3ccccc3)CC2)cc1 | . | . | ? | . | . | .
CCOP(=O)(OCC)c1nc(-c2ccc(Br)cc2)oc1N1CCCCC1 | . | . | 10.3µM | ? | 8.2µM | .
CN1C(=O)CCC2(C)C1=CCC1C2CCC2(C)C1CCC2(C)O (configuration not stated) | . | . | . | . | . | .
O=c1c2ccccc2nc(-c2ccco2)n1-c1ccncc1 | . | . | . | . | . | .
CCOC(=O)C(O)(c1ccc(NC(=O)c2ccc(Cl)c(Cl)c2)cc1)C(F)(F)F (configuration not stated) | . | . | ? | ? | 16µM | .
CCN(CC)S(=O)(=O)c1cc(NC(=O)C(C)N2CC=C(c3ccccc3)CC2)ccc1C (configuration not stated) | . | . | 8.2µM | . | 6.5µM | .
Cc1nn(CC(=O)N2CCC3(CC2)OCCO3)c(=O)c2cc3ccccc3n12 | . | . | . | . | . | .
O=c1c(F)cn(C2CCCO2)c(=O)n1Cc1c(F)cccc1Cl (configuration not stated) | . | . | . | . | ? | .
Cc1ccc(CN(Cc2ccccc2)C(=S)NCC(=O)N2CCC3(CC2)OCCO3)o1 | . | . | ? | ? | ? | .
COC(=O)C1=C(C(=O)OC)SC2(S1)C(C(=O)OC)=C(C(=O)OC)Sc1c2ssc1=O | . | 5.2µM | 0.092µM | ? | 0.18µM | 1.2µM
